# PubChem BioAssay
# Calls of active or inactive are those of the source. Unless noted, the rule behind the calls is not given here.
# How the values were obtained:
# [1] = compound effects on lung adenocarcinoma cell viability – A549, calcein-AM fluorescence, 48 h, basal, profiling panel (AID 1162); settings: higher = more signal; note: test concentration not given here
# [2] = compound effects on differentiated 3T3-L1 adipocyte viability – cell-based, 3T3-L1 adipocytes, calcein-AM fluorescence, 48 h, basal, profiling panel (AID 1163); settings: 3T3-L1 adipocytes viability, higher = more signal; note: test concentration not given here
# [3] = compound effects on hepatocellular carcinoma cell viability – HepG2, calcein-AM fluorescence, 48 h, basal, profiling panel (AID 1164); settings: higher = more signal; note: test concentration not given here
# [4] = compound effects on multiple myeloma cell viability – MM1S, calcein-AM fluorescence, 48 h, basal, profiling panel (AID 1165); settings: higher = more signal;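 note: viability of MM1S multiple myeloma cells under basal unstimulated conditions; test concentration not given here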
# [5] = calcein-AM signal in unstimulated myeloma cells – cell-based, calcein-AM fluorescence, 48 h, PK04 Diversity Set, profiling panel (AID 1166); settings: RPMI8226 myeloma viability, higher = more signal;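 note: cells grown under basal conditions without added stimulus; test concentration not given here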
# [6] = JC-1 mitochondrial signal, unstimulated HepG2 cells – cell-based, JC-1 fluorescence, 24 h, 100 nL compound, profiling panel (AID 1167); settings: HepG2 mitochondrial potential, higher = more signal; note: test concentration not given here
# [7] = JC-1 mitochondrial signal, unstimulated adipocytes – cell-based, JC-1 fluorescence, 3T3-L1 adipocytes, 24 h, 100 nL compound, profiling panel (AID 1168); settings: JC-1 mitochondrial fluorescence, higher = more signal, called active from +8 up or from −8 down; note: test concentration not given here
# [8] = JC-1 mitochondrial signal, unstimulated myeloma cells – cell-based, JC-1 fluorescence, RPMI8226, 24 h, 100 nL compound, profiling panel (AID 1169); settings: JC-1 mitochondrial potential fluorescence, higher = more signal; note: test concentration not given here
# [9] = JC-1 mitochondrial signal, unstimulated MM1S myeloma – cell-based, JC-1 fluorescence, 24 h, 100 nL compound, profiling panel (AID 1170); settings: MM1S mitochondrial potential, higher = more signal; note: test concentration not given here
# [10] = resazurin metabolic signal in A549 cells – cell-based, resazurin fluorescence, 24 h, PK04 Diversity Set, profiling panel (AID 1171); settings: A549 viability, higher = more signal, called active from +8 up or from −8 down; note: test concentration not given here
# [11] = resazurin metabolic signal in HepG2 cells – cell-based, resazurin fluorescence, 24 h, PK04 Diversity Set, profiling panel (AID 1172); settings: HepG2 viability, higher = more signal; note: test concentration not given here
# [12] = budding yeast growth changes without added modifier – OD600, strain BY4716, 24 h, basal condition, primary screen (AID 1173); settings: S. cerevisiae BY4716 growth, OD600, 24 h; higher = more signal, called active from +8 up or from −8 down
# [13] = viability profiling in MM1S myeloma cells – cell-based, resazurin fluorescence, basal, 24 h, PK04 Diversity Set, profiling panel (AID 1174); settings: higher = more signal, called active from +8 up or from −8 down; note: test concentration not given here
# [14] = molecular target: Dihydroorotate dehydrogenase (quinone), mitochondrial (Plasmodium falciparum (isolate 3D7)) (UniProt Q08210); assay: inhibition of P. falciparum DHODH – biochemical, C-terminal His tag, absorbance 600 nm, primary screen (AID 1175); settings: PfDHODH enzyme, DCIP absorbance 600 nm; higher = more signal, called active from +8 up or from −8 down;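 note: recombinant parasite enzyme with a five histidine tag at its C terminus; test concentration not given here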
# [15] = inhibition of PAO1 biofilm formation – strain PAO1, LB-PBS medium, absorbance 600 nm, primary screen (AID 1176); note: test concentration not given here; settings: P. aeruginosa PAO1 growth/biofilm, A600, 12 h; higher = more signal
# [16] = growth modulation of vineyard yeast isolate – strain RM11-1a, OD600, basal, 24 h, primary screen (AID 1177);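 note: cultures grown under basal conditions with no added stressor; test concentration not given here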; settings: S. cerevisiae RM11-1a growth, OD600, 24 h; higher = more signal, called active from +8 up or from −8 down
# [17] = growth of efflux-deficient E. coli DRC39 – strain DRC39, OD650, 24 h, E. coli filamentation inducers, primary screen (AID 1178);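 note: growth measured as culture turbidity by optical density at 650 nm; test concentration not given here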; settings: E. coli DRC39 acrAB, higher = more signal, called active from +8 up or from −8 down
# [18] = growth of efflux-deficient E. coli DRC39 – strain DRC39, OD650, 48 h, E. coli filamentation inducers, primary screen (AID 1179);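 note: screen aims at cell division blockers that make cells filament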; settings: E. coli DRC39 delta-acrAB growth, higher = more signal, called active from +8 up or from −8 down
# [19] = viability profiling in RPMI8226 myeloma cells – cell-based, resazurin fluorescence, basal, 24 h, PK04 Diversity Set, profiling panel (AID 1180); settings: higher = more signal;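 note: RPMI8826 multiple myeloma cell line at 5000 cells per well; test concentration not given here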
# [20] = molecular target: E3 ubiquitin-protein ligase XIAP (Homo sapiens) (UniProt P98170); assay: small molecules binding XIAP protein – biophysical, small-molecule microarray, fluorescence 635 nm, primary screen (AID 1181); settings: higher = more signal;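 note: score merges 667 nm emission and signal to noise over triplicate slides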
# E3 ubiquitin-protein ligase XIAP (Homo sapiens), sequence (P98170 whole entry, looked up): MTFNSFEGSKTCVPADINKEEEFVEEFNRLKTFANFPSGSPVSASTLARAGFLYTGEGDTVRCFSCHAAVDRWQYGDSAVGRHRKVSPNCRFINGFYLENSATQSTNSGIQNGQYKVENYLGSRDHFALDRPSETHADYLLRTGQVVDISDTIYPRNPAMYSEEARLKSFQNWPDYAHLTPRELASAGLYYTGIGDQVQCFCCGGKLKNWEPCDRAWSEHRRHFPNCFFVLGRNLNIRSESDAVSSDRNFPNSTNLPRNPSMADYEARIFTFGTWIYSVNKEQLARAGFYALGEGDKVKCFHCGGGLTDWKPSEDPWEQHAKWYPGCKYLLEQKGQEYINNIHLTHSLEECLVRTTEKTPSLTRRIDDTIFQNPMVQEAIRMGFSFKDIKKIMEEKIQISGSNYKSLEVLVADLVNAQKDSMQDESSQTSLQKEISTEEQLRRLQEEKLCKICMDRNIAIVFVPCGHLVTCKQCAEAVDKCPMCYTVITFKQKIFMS
# Dihydroorotate dehydrogenase (quinone), mitochondrial (Plasmodium falciparum (isolate 3D7)), sequence (Q08210 whole entry, looked up): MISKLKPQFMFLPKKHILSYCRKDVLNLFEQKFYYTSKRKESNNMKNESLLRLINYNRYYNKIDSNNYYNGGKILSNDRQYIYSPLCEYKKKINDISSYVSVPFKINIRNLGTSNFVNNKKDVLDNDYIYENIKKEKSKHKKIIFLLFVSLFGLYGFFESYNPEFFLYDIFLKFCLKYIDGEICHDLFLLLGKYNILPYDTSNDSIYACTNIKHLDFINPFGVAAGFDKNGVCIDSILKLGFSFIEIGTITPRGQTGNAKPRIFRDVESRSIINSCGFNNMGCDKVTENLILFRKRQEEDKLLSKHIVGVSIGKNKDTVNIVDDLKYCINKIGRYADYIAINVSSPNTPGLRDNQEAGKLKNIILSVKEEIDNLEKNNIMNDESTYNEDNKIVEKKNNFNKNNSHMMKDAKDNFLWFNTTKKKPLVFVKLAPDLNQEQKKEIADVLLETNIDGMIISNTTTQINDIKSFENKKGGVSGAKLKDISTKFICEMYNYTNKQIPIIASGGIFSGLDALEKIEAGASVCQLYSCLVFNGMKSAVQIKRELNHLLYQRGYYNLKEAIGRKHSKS
SMILES,z-score [1],z-score [2],z-score [3],z-score [4],z-score [5],z-score [6],z-score [7],z-score [8],z-score [9],z-score [10],z-score [11],z-score [12],z-score [13],composite z-score [14],z-score [15],z-score [16],z-score [17],z-score [18],z-score [19],composite z-score [20]
COC(=O)CC=C[C@@H](C)[C@@H](C=NOC[C@@H](O)COCc1ccco1)OC,1.3,-0.921,0.436,0.195,0.598,-0.327,0.499 (inactive),0.501,-0.281,-0.329 (inactive),-0.195,-0.656 (inactive),-0.45 (inactive),-0.527 (inactive),-1.23 (inactive),0.12 (inactive),0.539 (inactive),0.803 (inactive),0.11,0.0345
CC(CCN1CCCCc2nc(C)c(C)cc21)=NO[C@@H](C)c1cc(-c2c(C)cc(C)cc2C)no1,1.08,0.531,0.148,-2.9,-3.77,4,0.159 (inactive),-0.831,-1.74,2.06 (inactive),1.18,-6.11 (inactive),0.862 (inactive),-0.525 (inactive),-0.467 (inactive),-0.62 (inactive),0.777 (inactive),0.935 (inactive),1.51,0.626
CCCNC(=O)OC[C@H]1O[C@H](CCON=C2c3cc(OC)ccc3O[C@H](c3cccc(OC)c3)[C@H]2O)C=C[C@@H]1Oc1ccc(OC)cc1,0.111,0.752,-0.0825,-0.187,-0.572,1.38,-1.49 (inactive),0.0694,-0.0229,0.409 (inactive),-0.286,0.668 (inactive),-0.801 (inactive),0.159 (inactive),0.724 (inactive),0.391 (inactive),0.885 (inactive),-0.034 (inactive),-0.384,0.02
CC(C)=CCCC(C)=CCON=C1C[C@@H](O)[C@@H](O)[C@@H]2[C@@H]3C(=O)N(C4CCCCC4)C(=O)[C@@H]3CC[C@H]12,-0.529,-0.735,-0.0977,-2.9,-0.201,-1.47,-0.444 (inactive),-0.467,-1.4,-0.587 (inactive),-0.346,-0.339 (inactive),-2.69 (inactive),0.235 (inactive),-0.437 (inactive),0.577 (inactive),0.354 (inactive),0.683 (inactive),-1.7,-0.111
CCOC(=O)[C@H](CC(C)C)NC(=O)CCC1CC(OC(=O)NCc2ccc3c(c2)OCO3)CC2(CCCC(COC(=O)NCCc3ccc(Cl)cc3)O2)O1 (stereo not given in full),0.0432,-0.179,0.0309,-0.986,0.415,-0.253,0.526 (inactive),-0.966,-0.238,0.39 (inactive),0.538,-0.723 (inactive),0.984 (inactive),-0.704 (inactive),-0.151 (inactive),-0.166 (inactive),0.337 (inactive),-0.294 (inactive),1.13,-0.157
CO[C@H]1COC(=O)CC=C[C@@H](C)COC(=O)[C@H]2CCCN2C(=O)CC=C[C@H]1C,1.22,-0.429,0.707,0.462,0.18,0.722,0.00299 (inactive),0.418,0.748,-0.823 (inactive),-0.3,-0.872 (inactive),-0.0093 (inactive),0.119 (inactive),0.246 (inactive),0.473 (inactive),1.14 (inactive),0.745 (inactive),-0.258,0.0595
CC(=O)OC[C@H]1O[C@H](CC=NOC[C@@H](O)COCc2ccco2)C=C[C@@H]1OC(C)=O,1.04,-0.0657,0.341,-0.175,-0.498,0.186,0.998 (inactive),-0.198,-1.01,0.0719 (inactive),-0.13,0.0523 (inactive),0.166 (inactive),-0.554 (inactive),-1.26 (inactive),0.178 (inactive),0.574 (inactive),0.924 (inactive),0.396,-0.306
COC(=O)C1=C(C)N(Cc2ccccc2)C2=C3C(=O)OCC[C@@H]3[C@@](O)(C(=O)OC)C(=O)N2[C@@H]1c1ccccc1,1.62,-0.792,0.24,0.489,-0.755,1.85,-1.11 (inactive),-0.391,-0.91,0.56 (inactive),1.11,-0.319 (inactive),-1.3 (inactive),0.524 (inactive),-0.458 (inactive),0.681 (inactive),0.933 (inactive),0.575 (inactive),-0.0018,-0.0931
COC(=O)[C@H](C)NC(=O)CCC1CC(OC(=O)NCc2cccc3ccccc23)CC2(CCCC(COC(=O)NCCOc3ccccc3)O2)O1 (stereo not given in full),-0.13,0.151,-1.24,-3.37,-3.01,-0.234,-0.198 (inactive),-0.458,-0.463,1.33 (inactive),0.311,-0.689 (inactive),0.875 (inactive),-0.989 (inactive),-0.458 (inactive),0.149 (inactive),0.008 (inactive),-0.693 (inactive),0.564,-0.275
